Data on 40 compounds can be found in PubChem BioAssay (Tox21).

Inconclusive results are not listed. A call without a number means that no potency is given here. The source made the active and inactive calls. Calls follow the shape of the dose curve; as a rule, active = well fitted cell-killing curve with a large enough effect in the repeat runs; inconclusive = weak or mixed curves, or effect the other way; inactive = flat fitted curve, though single readings scatter.

The assay in a line: qHTS assay to identify small molecule agonists of the constitutive androstane receptor (CAR) signaling pathway - cell viability counter screen (AID 1224836). Also: nearly all actives have a fitted effect of over 45% in size. The conditions noted are these: HepG2-CYP2B6-hCAR viability, CellTiter-Fluor, 23 h, PK11195 added to every well; series mostly up to 92.4 µM. The text has this:
U.S. Tox21 Program National Center for Advancing Translational Sciences [NCATS] NIH Chemical Genomics Center [NCGC] U.S. Environmental Protection Agency [EPA] National Institutes of Environmental Health Sciences [NIEHS] National Toxicology Program [NTP] U.S. Food and Drug Administration [FDA] Tox21 Assay Overview: The constitutive androstane receptor (CAR) is a nuclear receptor which regulates multiple drug metabolizing enzymes (DMEs) and transporters. Activating CAR will generally increase the transcription and subsequent translation of CYP2B6 and CYP3A4. These two DMEs represent about 50% of the drug metabolizing potential in the body. […] Recently, there have also been studies performed indicating CARs role in energy metabolism and cancer therapy. Therefore, inducing CARs activity could have a potential effect on diabetes and cancer. Identifying environmental toxins and compounds which modulate CAR, through the use of the Tox21 10K compound collection, will be an important step in determining the toxicity and potential therapeutic effects these factors will have on the human body. To differentiate true CAR agonists from cytotoxic substances, the assay is multiplexed with a cell viability assay.
Tox21 Assay Protocol Summary: A double-stable (hCAR and CYP2B6-2.2kb) transfected cell line, derived from human hepatoma (HepG2) cells, was utilized for the duration of the quantitative high-throughput screens. The HepG2-CYP2B6-hCAR cells were dispensed at 2500 cells/4 uL/well in 1536-well white solid bottom plates using a Multidrop Combi. After the assay plates were incubated at 37 C/5% CO2 for 4 hrs, 23 nL of compounds at 15 concentrations (from 5-48 columns) or positive control (from 1 to 4 columns) were transferred to the assay plates using a Pintool station. One uL of PK11195 (final concentration = 0.75 uM) was added, using a Flying Reagent Dispenser, inside each well. After a 23 hr incubation period at 37 C/5% CO2, 1 uL of CellTiter-Fluor reagent was added into each well of the assay plates using a Flying Reagent Dispenser. The fluorescence intensity in the plates was then measured using a ViewLux plate reader.
(In general: In qHTS, concentration-response curves come from the screen itself.)
In the case of `CNC(=O)Oc1ccccc1C(C)C`, the Potency result is “inactive”.

Regarding `CC1N=C(N)OC1c1ccccc1` (stereo not given), the Potency result was “inactive”.

As for `CN1C(=O)COc2c(C(=O)NC3CN4CCC3CC4)cc(Cl)cc21` (stereo not given), the Potency entry was “inactive”.

Take `N#CN=C1SCCN1Cc1ccc(Cl)nc1`: the Potency entry was “inactive”.

Consider `O=C(Cl)/C=C/C(=O)Cl`, for which the Potency entry was “inactive”.

As for `CCC1(c2ccccc2)CCC(=O)NC1=O` (stereo not given), the Potency entry is “inactive”.

Consider `C=C(Cl)CSC(=S)N(CC)CC`, for which the Potency result is “inactive”.

With `Cc1ccc(Cl)c(O)c1`, the Potency entry is “inactive”.

As for `Cc1ccc2c(c1)C1CN(C)CCC1N2` (stereo not given), the viability change, negative = cytotoxic was 3.2% [at 19 µM] (inactive).

Regarding `CC[C@H](N)c1ccccc1`, the Potency entry was “inactive”.

As to `COC[C@@H](NC(C)=O)C(=O)NCc1ccccc1`, the Potency result was “inactive”.

`O=C(NC(=O)c1c(F)cccc1F)Nc1cc(Cl)c(F)c(Cl)c1F`: the Potency entry was “inactive”.

Turning to `CCC(CC)(CNC(=O)CCCO)c1cccc(OC)c1`, the Potency entry is “inactive”.

On to `CN(CCO)CCO`, for which the Potency entry was “inactive”.

Turning to `O=P(O)(O)c1ccccc1`, the Potency result is “inactive”.

On to `NCC1(CC(=O)O)CCCCC1`, for which the Potency result was “inactive”.

For the compound `CN1COCN(Cc2cnc(Cl)s2)/C1=N\[N+](=O)[O-]`, the Potency entry is “inactive”.

Consider `CON(C)C(=O)Nc1ccc(Br)cc1`, for which the Potency result is “inactive”.

Regarding `OP(O)c1ccccc1`, the Potency entry is “inactive”.

On to `COC1=CC(=O)O[C@@H](/C=C/c2ccccc2)C1`, for which the Potency entry was “inactive”.

For `CCOC(=O)CC(SP(=S)(OC)OC)C(=O)OCC` (stereo not given), the Potency entry is “inactive”.

Regarding `C=CCCC#N`, the Potency result was “inactive”.

With `N=C(N)[Se]`, the Potency result is “inactive”.

Regarding `CCN(CCO)CCn1c(Cc2ccccc2)nc2c1c(=O)n(C)c(=O)n2C`, the Potency entry was “inactive”.

`CCc1ccc(C2CCNCC2)cc1`: the Potency result was “inactive”.

Take `CCC1(CC)C(=O)C=CNC1=O`: the Potency result is “inactive”.

`BrCC1CO1` (stereo not given): the Potency entry is “inactive”.

As to `N[C@@H]1C[C@H]1c1ccccc1`, the Potency entry was “inactive”.

Turning to `O=[N+]([O-])CCO`, the Potency entry is “inactive”.

Consider `CC(O)CCl` (stereo not given), for which the Potency entry was “inactive”.

Turning to `C=C(C)[C@H]1CN[C@H](C(=O)O)[C@H]1CC(=O)O`, the Potency result is “inactive”.

As for `O=C(O)C(Br)(Br)Br`, the Potency entry was “inactive”.

As for `CC#Cc1cc(C)nc(Nc2ccccc2)n1`, the Potency entry is “inactive”.

For `COc1cc(CCN)cc(OC)c1OC`, the Potency result is “inactive”.

As to `O=C(O)C(F)(F)C(F)(F)C(F)(F)C(F)(F)C(F)(F)C(F)(F)F`, the Potency entry is “inactive”.

Regarding `N#CN`, the Potency result was “inactive”.

Consider `C=CCC1(C(C)CC)C(=O)NC(=O)NC1=O` (stereo not given), for which the Potency result is “inactive”.

Turning to `CCCC(C)C1(CC)C(=O)N=C(S)NC1=O` (stereo not given), the Potency result was “inactive”.

As for `CCOP(=S)(OCC)SCCl`, the Potency entry was “inactive”.

Take `C=CCc1cc(OC)c2c(c1)OCO2`: the Potency result was “inactive”.
